High-throughput results deposited in PubChem by The Scripps Research Institute Molecular Screening Center.
PAFAH2 FP inh = inhibitors of human PAFAH2. hit rate 0.99% among 340,000. recombinant PAFAH2, FP-rhodamine activity probe, fluorescence polarization. inhibition, % at 3.39 µM. Q99487;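 active means inhibition above the mean over all tested compounds plus 3 SD, cut at about 30% in these data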;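 further: inhibitors block probe labeling of enzyme so polarization drops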
PP5 primary = PP5 (human) phosphatase inhibition; purified PP5c, OMFP substrate fluorescence; P53041; hit rate 0.18% among 320,000; inhibition, % at 6.7 µM; AID 1987;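 active means inhibition above the campaign's mean inhibition across all tested compounds plus 3 SD, cut at about 9.5% in these data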
Target sequence (P53041 whole entry, looked up): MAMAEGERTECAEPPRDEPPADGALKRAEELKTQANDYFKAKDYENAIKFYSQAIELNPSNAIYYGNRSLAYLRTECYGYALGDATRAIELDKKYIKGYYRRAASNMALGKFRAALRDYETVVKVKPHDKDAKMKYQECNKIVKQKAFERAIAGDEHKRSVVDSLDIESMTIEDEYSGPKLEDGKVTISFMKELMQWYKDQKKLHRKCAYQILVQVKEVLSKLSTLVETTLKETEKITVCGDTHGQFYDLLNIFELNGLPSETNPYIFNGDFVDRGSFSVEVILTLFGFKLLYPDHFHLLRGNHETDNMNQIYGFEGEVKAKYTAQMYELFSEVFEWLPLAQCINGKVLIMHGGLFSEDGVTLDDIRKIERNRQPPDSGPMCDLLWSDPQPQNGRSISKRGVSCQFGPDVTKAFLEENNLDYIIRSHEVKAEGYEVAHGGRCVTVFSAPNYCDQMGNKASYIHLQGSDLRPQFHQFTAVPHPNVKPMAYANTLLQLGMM
pPAFAH inh = pPAFAH (human) enzyme inhibition. recombinant pPAFAH, FP-rhodamine probe fluorescence polarization. inhibition, % at 3.39 µM. hit rate 1.5% among 330,000. AID 463082;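 active means inhibition above the mean inhibition across the screen plus 3 SD, cut at about 25% in these data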;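 further: inhibitors block binding of the rhodamine activity-based probe so polarization drops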
Fh CTSL1 inh = blocks F. hepatica cathepsin L1 in PFM18AAP counter-screen. recombinant F. hepatica cathepsin L1, Z-Leu-Arg-MCA fluorescence. inhibition, % at 5.96 µM. hit rate 0.49% among 300,000. AID 1906;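 active means inhibition above the mean of all tested compounds plus 3 SD, set per screening campaign, cut at about 17% in these data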
PAFAH1B2 inh = inhibitors of human PAFAH1B2; P68402; recombinant PAFAH1B2, FP-rhodamine activity probe, fluorescence polarization; inhibition, % at 3.39 µM; hit rate 1.2% among 340,000; AID 492953;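 active means inhibition above the mean of all tested compounds plus 3 SD, cut at about 24% in these data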
PAFAH1B3 FP inh = inhibitors of human PAFAH1B3; Q15102; recombinant PAFAH1B3, FP-rhodamine probe, fluorescence polarization; inhibition, % at 3.39 µM; hit rate 0.28% among 340,000;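 active means inhibition above the screen-wide average of all tested compounds plus 3 SD, cut at about 25% in these data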
Target sequence (Q15102 whole entry, looked up): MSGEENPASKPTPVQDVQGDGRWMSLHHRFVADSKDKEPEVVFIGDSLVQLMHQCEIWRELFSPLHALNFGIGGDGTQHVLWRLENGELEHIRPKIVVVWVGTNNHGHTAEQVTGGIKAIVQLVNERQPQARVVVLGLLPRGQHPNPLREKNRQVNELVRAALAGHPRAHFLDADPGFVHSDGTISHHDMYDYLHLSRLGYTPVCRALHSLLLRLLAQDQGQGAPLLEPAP
Numbers stand for hits; 0 = inactive; - = no result given. The list is not random: actives were taken first. Their share in the collection is about 3%.

SMILES | PAFAH2 FP inh | PP5 primary | pPAFAH inh | Fh CTSL1 inh | PAFAH1B2 inh | PAFAH1B3 FP inh
CC1CC2(C)C(=CC1=O)CCC1C3CCC(C)(O)C3(C)CC3OC312 (centres undefined) | 0 | - | - | - | 0 | 0
Cc1cc(OCC(=O)N2CCC(C(=O)O)(c3ccccc3)CC2)c2c(C)c(C)c(=O)oc2c1 | 0 | 0 | 0 | 18 | 0 | 0
CCCN1CCc2cccc3c2[C@H]1Cc1ccc(O)c(O)c1-3 | 0 | 0 | 34 | 0 | 0 | 0
CC(=O)OC1=CC[C@H]2[C@@H]3CC[C@H]4C[C@H](OC(C)=O)[C@@H](OC(C)=O)C[C@]4(C)[C@H]3CC[C@]12C | 0 | 0 | 0 | 0 | 0 | 0
COC(=O)C(O)(c1ccc(NC(=S)NC(=O)c2ccccc2)cc1)C(F)(F)F (centres undefined) | 0 | 0 | 34 | 0 | 0 | 0
CCN(CC)c1ccc(/C=N/c2sc3c(c2C#N)C2CCN3CC2)c(O)c1 | 0 | 0 | 0 | 0 | 0 | 0
O=C(N/N=C/c1c(O)n(Cc2ccccc2)c(=O)[nH]c1=O)c1ccncc1 | - | 0 | 0 | 0 | - | -
CC(C)C[C@H]1C(=O)N2CCC[C@H]2[C@]2(O)O[C@](NC(=O)[C@@H]3C=C4c5cccc6[nH]cc(c56)C[C@H]4N(C)C3)(C(C)C)C(=O)N12 | 0 | 0 | 0 | 34 | 0 | 0
O=C(O)C(Br)CBr (centres undefined) | 0 | 0 | 0 | - | 0 | 0
O=C(O)C1C2CCC(O2)C1C(=O)NC1CCCCC1 (centres undefined) | 0 | 76 | 0 | 0 | 0 | 0
O=c1[nH]c(O)c(/C=C2/C=CC(c3cc(Cl)ccc3Cl)=N2)c(=O)[nH]1 | 0 | 0 | 0 | 0 | 76 | 48
COc1ccc2c(c1O)-c1c(OC)c(OC)cc3c1[C@H](C2)N(C)CC3 | 0 | 0 | 0 | 0 | 0 | 0
COC(=O)C1=C(c2cccc(OCc3ccccc3)c2)C[C@@H]2CC[C@H]1N2C(=O)NCc1ccc(OC)c(OC)c1 | 0 | 0 | 0 | - | 26 | 0
COC(=O)C1=C(c2cccc(C#N)c2)C[C@@H]2CC[C@H]1N2C(=O)NCCOc1ccc(OC)cc1 | 0 | 0 | 0 | - | 0 | 0
CCCCC/C=C\C/C=C\C/C=C\C/C=C\CCCC(=O)Nc1ccc(O)cc1 | - | 0 | 36 | 0 | - | -
CS(=O)(=O)N1Cc2ccccc2-n2nncc2C1 | 0 | - | - | - | 0 | 0
O=C(O)C1C2CCC(O2)C1C(=O)Nc1ccc(Cl)cc1 (centres undefined) | - | 69 | 0 | 0 | - | -
Cc1ccc2c(c1)=C/C(=C\c1c(O)[nH]c(=S)[nH]c1=O)C(=O)N=2 | - | 0 | 0 | 0 | - | -
O=C(N/N=C/c1c(O)n(Cc2ccc(F)cc2)c(=O)[nH]c1=O)c1ccccc1 | 0 | 0 | 0 | 0 | 35 | 0
CN(C)CC(C(=O)Cc1ccccc1)c1ccccc1 (centres undefined) | 0 | - | - | - | 0 | 0
COC(=O)C1=C(c2ccc(C(C)=O)cc2)C[C@@H]2CC[C@H]1N2C(=O)NCC1CC1 | 0 | 0 | 0 | - | 0 | 0
Oc1ccc(O)c2c1C1(Cl)C(Cl)=C(Cl)C2(Cl)C1(Cl)Cl | 0 | - | - | - | 0 | 0
O=C(Nc1ccc(Cl)cc1)N1CC1 | 0 | - | - | - | 0 | 0
O=C1CC(=O)N(Cc2ccccc2)C(=S)N1 | 0 | 0 | 0 | 0 | 31 | 0
COC(=O)C1=C(c2ccc(C(C)=O)cc2)C[C@@H]2CC[C@H]1N2C(=O)NCc1ccc(F)cc1 | 0 | 0 | 0 | - | 34 | 0
SMILES | PAFAH2 FP inh | PP5 primary | pPAFAH inh | Fh CTSL1 inh | PAFAH1B2 inh | PAFAH1B3 FP inh
COc1ccc(NC(=O)C2C3CCC(O3)C2C(=O)O)c(OC)c1 (centres undefined) | 0 | 76 | 0 | 0 | 0 | 0
CC1Oc2cc3c(-c4c(O)cc(O)c5c(O)c6c(cc45)OC(C)C(C)C6=O)c(O)cc(O)c3c(O)c2C(=O)C1C (centres undefined) | 46 | 0 | 91 | 0 | 52 | 60
COc1ccc(OC)c(CC(=O)O)c1 | 0 | 0 | 0 | 0 | 0 | 0
COC(=O)C1=C(c2cccc(OCc3ccccc3)c2)C[C@@H]2CC[C@H]1N2C(=O)NCc1cc(C)oc1C(F)(F)F | 0 | 0 | 0 | - | 0 | 0
CCCCCCCCc1ccc(O)cc1 | 0 | 0 | 0 | - | 0 | 0
C=CCC1(CCCCC)C(=O)NC(=S)NC1=O | 0 | - | - | - | 0 | 0
C/C(=N\NC(=O)c1ccccc1O)c1c(O)n(Cc2ccccc2)c(=O)[nH]c1=O | 0 | 0 | 25 | 0 | 28 | 0
Oc1c(Br)c(Br)c(Br)c(Br)c1Br | 0 | 0 | 32 | - | 41 | 0
O=C1CCCN1C(=O)c1cncc(Br)c1 | 0 | 0 | 0 | 0 | 26 | 0
C=C[C@@H]1C2=CCOC(=O)C2=CO[C@H]1O[C@@H]1O[C@H](CO)[C@@H](O)[C@H](O)[C@H]1O | 0 | 0 | 0 | - | 0 | 0
Cc1ccc(N2C(=O)NC(=O)/C(=C\c3ccoc3)C2=O)cc1 | 0 | 0 | 0 | 0 | 0 | 0
C[C@@]12C(=O)OC(=O)[C@]1(C)C1CCC2O1 | 0 | 94 | 0 | 0 | 0 | 0
C/C(=N\NC(=O)c1ccccc1O)c1c(O)n(C2CCCCC2)c(=O)[nH]c1=O | 0 | 0 | 26 | 0 | 0 | 0
CC1(C)C[C@H]2C=C(C=O)[C@]3(C=O)C[C@]3(C)[C@H]2C1 | 0 | 0 | 0 | 17 | 0 | 0
Cc1cc(/C=C2\C(=O)NC(=O)N(Cc3ccccc3)C2=O)c(C)n1-c1ccc(Cl)c(C(=O)O)c1 | 43 | 0 | 28 | 0 | 0 | 0
NP(=O)(OCCCc1ccccc1)Oc1ccccc1 (centres undefined) | 0 | 0 | 0 | 0 | 62 | 0
Cc1ccc(S(=O)(=O)N(C)N=O)cc1 | 0 | 0 | 0 | 0 | 0 | 0
CCCCC(=O)N/N=C/c1c(O)n(Cc2ccc(F)cc2)c(=O)[nH]c1=O | 0 | 0 | 0 | 0 | 0 | 0
O=C(Nc1ccc(Cl)cc1C(=O)c1ccccc1)c1ccccc1 | 0 | 0 | 29 | 0 | 0 | 0
CCc1cc(=O)oc2cc(C)cc(OCC(=O)N3CCC(C(=O)O)(c4ccccc4)CC3)c12 | 0 | 0 | 0 | 0 | 0 | 0
C/C(=N\NC(=O)c1ccncc1)c1c(O)n(Cc2ccccc2)c(=O)[nH]c1=O | 0 | 0 | 0 | 0 | 0 | 0
O=C(O)C1(c2ccc(Cl)cc2)CCC1 | 0 | 0 | 0 | 0 | 46 | 0
CCCNC(=O)N1[C@H]2CC[C@@H]1C(C(=O)OC)=C(c1ccc(OC)c(OC)c1)C2 | 0 | 0 | 0 | - | 0 | 0
Cc1ccc2c(c1)=NC(=O)/C(=C/c1c(O)[nH]c(=O)[nH]c1=O)C=2 | 0 | 0 | 0 | 0 | 33 | 0
O=C(O)CCC(=O)NCCC1=c2ccccc2=N/C1=C\c1c(O)n(Cc2ccc(F)cc2)c(=S)[nH]c1=O | 38 | 0 | 0 | 0 | 41 | 0
C(=NC1CCCCC1)c1c[nH]c2ccccc12 | 0 | - | - | - | 0 | 0
CN1Cc2cnnn2-c2ccccc2C1c1ccccc1 (centres undefined) | 0 | - | - | - | 0 | 0
Cc1cc(/C=C2/C(=O)NC(=O)N(c3ccccc3)C2=O)c(C)n1-c1ccc(F)cc1 | 0 | 0 | 0 | 0 | 25 | 0
C=C(C)C(Cc1c(OC)ccc(C(=O)/C=C/c2ccc(O)cc2)c1O)OO (centres undefined) | 0 | - | 0 | - | 0 | 0
